Tested on: Plasmodium berghei ANKA liver stage in HepG2-A16-CD81
Experiment: % inhibition of liver stage parasite viability (luciferase); higher = more inhibition
Conditions: 5 µM; 48 h
Protocol: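 Single-concentration screen of the MMV Pandemic Response Box. P. falciparum NF54 asexual blood stages: pLDH assay, 72 h at 37 °C, 2 and 20 µM, n=2. Stage IV/V gametocytes (NF54): luciferase reporter (NF54-Pfs16-GFP-Luc, 48 h), ATP bioluminescence (24 h) and PrestoBlue (48 h) at 1 and 5 µM, n=1. P. berghei liver stage (luciferase in HepG2-A16-CD81, 48 h post infection) at 5 µM, n=4. All normalised to DMSO and kill controls as % inhibition.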

SMILES	% inhibition of liver stage parasite viability
C[C@@H](NC(=O)c1cccc(-c2c[nH]c(-c3cc4ccccc4cn3)n2)c1)c1ccc(F)cc1	29.1%
O=S(=O)(Nc1cccc2cccnc12)c1ccccc1	0.562%
COc1ccc2nc(-c3ccccc3)cc(O)c2c1	78.6%
Nc1nc(C(F)(F)F)cc2c1[nH]c(=O)n2Cc1ccccc1	-12.1%
CC(C)(C)c1ccc(C(=O)NC(=O)N2CCCc3ccccc32)cc1	15.6%
CCn1cc(C(=O)O)c(=O)c2cc(F)c(N3CCNC(C)C3)c(F)c21 (stereo not given)	22.1%
O=C(c1cc(O)nc2ccccc12)N1CCN(c2ccccc2)CC1	34.2%
COc1ccc(-n2cnc3cc(NCc4ccco4)ccc32)cc1	-16.1%
O=C(/C=C/n1cnc(-c2cc(C(F)(F)F)cc(C(F)(F)F)c2)n1)NNc1cnccn1	11.6%
O=C(Nc1nnc(-c2ccc(Cl)cc2)o1)c1nc2ccccc2s1	11%
O[C@@](Cn1cnnn1)(c1ccc(F)cc1F)C(F)(F)c1ccc(-c2ccc(OCC(F)(F)F)cc2)cn1	40%
Cn1cc(NC(=O)c2cc(NC(=O)c3ccc(/C=C/c4cnc5ccccc5c4)cc3)cn2C)cc1C(=O)NCCN1CCOCC1	85.8%
O=S(=O)(Nc1ccccc1)c1ccc(NC(=S)Nc2ccccc2)cc1	25.7%
CC(C)/N=c1\cc2n(-c3ccc(Cl)cc3)c3ccccc3nc-2cc1Nc1ccc(Cl)cc1	59.4%
O=C1C=C(c2ccccc2)S(=O)(=O)c2ccccc21	30.4%
Nc1nc(-c2ccccc2)nc2[nH]nc(Nc3ccc(C(F)(F)F)cc3)c12	53.1%
CC1CCc2c(N3CCC(O)CC3)c(F)cc3c(=O)c(C(=O)O)cn1c23 (stereo not given)	17.1%
O=S(=O)(Nc1ccc(-n2cccc2)cc1)c1ccc(Cl)c(Cl)c1	38%
CCc1c(OCC2CCC2)c2cc(F)ccc2[nH]c1=O	12.7%
N#Cc1cc([N+](=O)[O-])ccc1Oc1ccccc1Cl	12.4%

SMILES	% inhibition of liver stage parasite viability
NCC(=O)Nc1ccc(-n2nc(C(F)(F)F)cc2-c2ccc3c(ccc4ccccc43)c2)cc1	20.2%
CCOC(=O)/C=C/[C@H](C[C@@H]1CCNC1=O)NC(=O)[C@H](CC)n1cccc(NC(=O)c2cc(C)on2)c1=O	9.24%
NC(=O)c1ccc(I)c([N+](=O)[O-])c1	20.9%
CCc1ccc(C2CC(C(F)(F)F)n3ncc(C(=O)NCc4ccc(OC)cc4)c3N2)cc1 (stereo not given)	32.1%
CCOC(=O)/C=C/[C@H](C[C@@H]1CCNC1=O)NC(=O)[C@@H](CC(=O)[C@@H](NC(=O)c1cc(C)on1)C(C)C)Cc1ccc(F)cc1	-3.33%
Nc1ccc2oc(=O)ccc2c1I	6.97%
NC[C@H]1OB(O)c2c(OCCCO)cccc21	-16.7%
O=[N+]([O-])c1cn(Cc2nc(O)nc(O)c2Br)cn1	19.1%
Cc1ccc(S(=O)(=O)Nc2cccc3cccnc23)cc1	27.6%
O=C(/C=C\n1cnc(-c2cc(C(F)(F)F)cc(C(F)(F)F)c2)n1)NNc1ccccn1	16.2%
Cc1oncc1C(=O)Nc1ccc(C(F)(F)F)cc1	-59.9%
CONC(=N)c1ccc(-c2ccc(-c3ccc(C(=N)NOC)cc3)o2)cc1	4.65%
COc1ccc(NC(=O)c2cc3ccccn3n2)cc1	-110%
CCCCc1ccc(-c2cc(C(=O)O)cc(-c3ccc(Cl)cc3)n2)cc1	40%
O=C(O)[C@H]1C2CCC(CC2)[C@@H]1Nc1nc(-c2c[nH]c3ncc(F)cc23)ncc1F	34%
CCCCCCCCCN1C[C@@H](O)[C@H](O)[C@@H](O)[C@@H]1CO	-1.14%
COc1ccc2c(c1)cc(CNC(=O)c1cc3ccccc3o1)n2CC(=O)O	24.3%
Cc1cc(Nc2ccc(F)cc2)nc(SCc2nc3ccccc3[nH]2)n1	25.6%
C[C@H](NC(=O)C(=O)Nc1ccccc1C(C)(C)C)C(=O)N[C@@H](CC(=O)O)C(=O)COc1c(F)c(F)cc(F)c1F	5.8%
O=C(Nc1nnc(-c2ccccc2)o1)c1ccc(F)cc1	53.8%

— the supplement of paper PMC7801607
